The record followed here is PubChem BioAssay (Tox21).

Values joined by “and” are separate entries in the source; they are usually repeats but may differ in a detail not shown here. Equal entries are not always repeated. A structure can be active in one record and inactive in another. Active and inactive are the calls of the source. Where a call stands in place of a potency, no number is given. Calls come from the whole dose curve; as a rule, active = well fitted activation curve with a large enough effect in the repeat runs; inconclusive = weak or mixed curves; inactive = flat fitted curve, though single readings scatter.
Potency is the fitted concentration of half-maximal effect.

The nature of this assay: A CellTox Green Cytotoxicity Assay to monitor cytotoxicity in HepG2 cells - 0 hour (AID 1224882). Note: nearly all actives have a fitted effect of over 35% in size. The settings on record: CellTox Green fluorescence; series mostly up to 76.8 µM. The text has this:
National Center for Advancing Translational Sciences [NCATS]
NIH Chemical Genomics Center [NCGC]
U.S. Environmental Protection Agency [EPA]
National Institutes of Environmental Health Sciences [NIEHS]
National Toxicology Program [NTP]
Cell-based models are critical for drug discovery. Determining the natural cytotoxic effects resulting from test compounds is an essential research activity. A CellTox Green Cytotoxicity Assay to monitor cytotoxicity in real time of continues cell culture during 40 hours of the compound treatment was used to screen Tox21 10K library compounds in HepG2 cells. CellTox Green Cytotoxicity Assay is a nonlytic, homogeneous, biofluorescent method to measure cytotoxicity in cell culture after experimental manipulation. The assay system uses a proprietary asymmetric cyanine dye that is excluded from viable cells but preferentially stains the dead cell's DNA. […] Viable cells produce no appreciable increases in fluorescence. Therefore, the fluorescence signal produced by the binding interaction with dead cell DNA is proportional to cytotoxicity.
The mixture of HepG2 cell suspension and reagents were dispensed at 600cells/6 ul/well in 1536-well tissue culture treated black solid bottom plates using a Multidrop dispenser. After the assay plates were incubated at a 37 C/5% CO2 incubator for 5 hours, 23 nL of compounds dissolved in DMSO, positive and negative controls was transferred to the assay plate by a pintool work station. The plates were incubated at 37 C for 40 hours. The fluorescence intensity were measured at 0h, 8h, 16h, 24h, 32h and 40h time points using ViewLux plate reader during compound treatment.
As for `COc1nc(C)nc(Cl)c1NC1=NCCN1`, the Potency entry was “inactive”.

On to `CCCCCCCCCCCC[N+](C)(C)C`, for which the Potency result was “inactive”.

`C=C(C)C1CC=C(C)C(OC(C)=O)C1` (stereo not given): the Potency result is “inactive”.

With `Cc1cc(C(C)(C)C)c(O)c(C(C)(C)C)c1`, the Potency entry was “inactive”.

With `O=C(O)CP(=O)(O)O`, the Potency result was “inactive”.

Turning to `O=C(Nc1ccccc1SSc1ccccc1NC(=O)c1ccccc1)c1ccccc1`, the Potency entry is “inactive”.

`OCCOCCN1CCN(C(c2ccccc2)c2ccc(Cl)cc2)CC1` (stereo not given): the Potency result is “inactive”.

With `c1cnc2cc3c(cc2n1)C1CNCC3C1`, the Potency entry was “inactive”.

For `CC[C@@H](N)CO`, the Potency result was “inactive”.

Consider `C1COC(NC(C2CC2)C2CC2)=N1`, for which the Potency entry is “inactive”.

Take `CCCCN(CCO)CCCC`: the Potency result was “inactive”.

Turning to `BrC1CCC(Br)C(Br)CCC(Br)C(Br)CCC1Br` (stereo not given), the Potency entry is “inactive”.

On to `Cc1ccc(-c2cc(C(F)(F)F)nn2-c2ccc(S(N)(=O)=O)cc2)cc1`, for which the Potency result is “inactive”.

Regarding `CC[C@]1(O)C[C@@H]2CN(CCc3c([nH]c4ccccc34)[C@@](C(=O)OC)(c3cc4c(cc3OC)N(C)[C@H]3[C@@](O)(C(=O)OC)[C@H](OC(C)=O)[C@]5(CC)C=CCN6CC[C@]43[C@@H]65)C2)C1`, the Potency result is “inactive”.

For the compound `CCC(CO)(CO)COCC(CC)(CO)CO`, the Potency entry is “inactive”.

Take `CC(=O)CC(C)=O`: the Potency result was “inactive”.

Take `CCN(CC)C(=S)SSC(=S)N(CC)CC`: the Potency entry is “inactive”.

Consider `CN(C)c1ccc(C(=C2C=CC(=[N+](C)C)C=C2)c2ccccc2)cc1`, for which the Potency entry was “inactive”.

`C=CC(=O)OCCCCCCOC(=O)C=C`: the Potency entry is “inactive”.

In the case of `CCCCOCCOC(=O)c1ccccc1C(=O)OCCOCCCC`, the Potency entry was “inactive”.

For `CC(=O)Nc1ccc(C(=O)CCl)cc1`, the Potency entry is “inactive”.

`NC12CC3CC(CC(C3)C1)C2`: the Potency result was “inactive”.

Regarding `CC(C)(C)c1ccccc1`, the Potency entry is “inactive”.

As for `CN(C)c1ccc2nc3ccc(=[N+](C)C)cc-3sc2c1`, the Potency entry was “inactive”.

`CCCNC(C)C(=O)Nc1ccccc1C` (stereo not given): the Potency result was “inactive”.

For `Cc1cc(Cc2cc(C)cc(C(C)(C)C)c2O)c(O)c(C(C)(C)C)c1`, the Potency result was “inactive”.

Regarding `CCCN[C@H]1CCc2nc(N)sc2C1`, the Potency entry was “inactive”.

Turning to `CCCCC(CC)COC(=O)CC(C(=O)OCC(CC)CCCC)S(=O)(=O)O` (stereo not given), the Potency entry is “inactive”.

With `CNCCC(Oc1ccc(C(F)(F)F)cc1)c1ccccc1` (stereo not given), the Potency entry is “inactive”.

On to `O=C1CC2(CCCC2)CC(=O)N1CCCCN1CCN(c2ncccn2)CC1`, for which the Potency entry is “inactive”.

Turning to `CC(=O)OCC1=C(C(=O)O)N2C(=O)[C@@H](NC(=O)Cc3cccs3)[C@H]2SC1`, the Potency result is “inactive”.

Turning to `CCCCCCCCCCCCCC[P+](CCCC)(CCCC)CCCC`, the Potency result is “inactive”.

Turning to `CC(C)(c1ccccc1)c1ccc(Nc2ccc(C(C)(C)c3ccccc3)cc2)cc1`, the Potency result is “inactive”.

Regarding `COC(=O)/C=C/c1ccccc1`, the Potency result is “inactive”.

Turning to `OCC(CO)N[C@H]1C[C@](O)(CO)[C@@H](O)[C@H](O)[C@H]1O`, the Potency result was “inactive”.

For the compound `CCN(CC)C(=O)Nc1ccc(OCC(O)CNC(C)(C)C)c(C(C)=O)c1` (stereo not given), the Potency entry is “inactive”.

With `c1ccc2n[nH]nc2c1`, the Potency result is “inactive”.

With `CCC(C)(C)C(=O)O[C@H]1C[C@@H](C)C=C2C=C[C@H](C)[C@H](CC[C@@H]3C[C@@H](O)CC(=O)O3)[C@H]21`, the Potency entry was “inactive”.

In the case of `C[N+]1([O-])CCOCC1`, the Potency result was “inactive”.

Regarding `Oc1c(Cl)cc(Cl)cc1Sc1cc(Cl)cc(Cl)c1O`, the Potency result was “inactive and 43.6 µM (active)”.
